Consider 5 molecules from PubChem BioAssay.

Assay [1] is described as follows: rapamycin-like changes in RPL19A-GFP expression – cell-based, S. cerevisiae, multiplex flow cytometry, primary screen (AID 1862).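 Note: lower values mimic rapamycin by blocking the RPL19A rise seen in DMSO cells.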 The settings on record: S. cerevisiae RPL19A-GFP strain, flow cytometry fluorescence, 3 h; at 10 µM; stronger effect = lower value.
The nature of assay [2]: TOR pathway RTG branch CIT2 reporter changes – S. cerevisiae, GFP fusion, multiplex flow cytometry, primary screen (AID 1870;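 active = percent response above a set limit, the screen-wide mean plus 3 SD, cut at about 130% in these data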;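 note: barcoded CIT2-GFP strain pooled with four other GFP strains with rapamycin as positive control; median GFP fluorescence per well over plate mean of DMSO wells so 100% = DMSO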). Conditions: S. cerevisiae CIT2-GFP expression, 3 h, at 10 µM, stronger effect = higher value.
A short description of assay [3]: TOR pathway LAP4-GFP level changes – S. cerevisiae, multiplex flow cytometry, primary screen (AID 1873;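 active = GFP signal, as percent of the solvent control, above the screen mean plus 3 SD, about 149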). The settings on record: S. cerevisiae LAP4-GFP expression, 3 h, at 10 µM, stronger effect = higher value.
Assay [4] can be described thus: yeast AGP1-GFP level changes, GLN3 branch – cell-based, multiplex flow cytometry, S. cerevisiae, primary screen (AID 1887;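 active = GFP signal above the screen-wide mean plus 3 SD, that is over about 124.5% of the solvent control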;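 note: AGP1-GFP fusion strain of S. cerevisiae within a five-strain barcoded multiplex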). Conditions: 3 h, at 10 µM, stronger effect = higher value.
The nature of assay [5]: reduced mouse 2C T cell binding to pMHC/ICAM-1 vesicles – MLPCN validation set, flow cytometry, LFA-1/ICAM-1 modulator project, pilot screen (AID 2523;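 active = response below a set limit, under 55% cells CD8-positive and vesicle-bound, and CD8 cells' 90th-percentile brightness under 279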;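 for vesicle binding response: mean PE anti-B7-1 fluorescence of CD8+ cells relative to row control; 100% = QL9-loaded vesicles with DMSO vehicle in the same plate row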). The settings on record: 2C mouse CD8+ T cells, at 7 µM, stronger effect = lower value; double positive events: measured here: CD8+/vesicle+ event percentage.
The target in assay [6] is Integrin beta-1 (Homo sapiens) + Integrin alpha-4 (Homo sapiens) (UniProt P13612+P05556). In words: alpha4beta1 integrin LIBS antibody binding reduction – U937 cells, HUTS-21 mAb, flow cytometry, validation set, VLA-4 allosteric modulator project, pilot screen (AID 2674;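 active = inhibition above 50%, about 3 SD of the validation set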;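 note: antibody binding induced by the VLA-4 ligand LDV present at three times its Kd; 0% = LDV ligand with antibody and no compound and 100% = antibody without LDV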). The settings on record: HUTS-21 LIBS mAb binding, at 6.7 µM, stronger effect = higher value, binding induced by LDV ligand.
Chain of Integrin beta-1 (Homo sapiens) + Integrin alpha-4 (Homo sapiens) (P05556 whole entry, looked up): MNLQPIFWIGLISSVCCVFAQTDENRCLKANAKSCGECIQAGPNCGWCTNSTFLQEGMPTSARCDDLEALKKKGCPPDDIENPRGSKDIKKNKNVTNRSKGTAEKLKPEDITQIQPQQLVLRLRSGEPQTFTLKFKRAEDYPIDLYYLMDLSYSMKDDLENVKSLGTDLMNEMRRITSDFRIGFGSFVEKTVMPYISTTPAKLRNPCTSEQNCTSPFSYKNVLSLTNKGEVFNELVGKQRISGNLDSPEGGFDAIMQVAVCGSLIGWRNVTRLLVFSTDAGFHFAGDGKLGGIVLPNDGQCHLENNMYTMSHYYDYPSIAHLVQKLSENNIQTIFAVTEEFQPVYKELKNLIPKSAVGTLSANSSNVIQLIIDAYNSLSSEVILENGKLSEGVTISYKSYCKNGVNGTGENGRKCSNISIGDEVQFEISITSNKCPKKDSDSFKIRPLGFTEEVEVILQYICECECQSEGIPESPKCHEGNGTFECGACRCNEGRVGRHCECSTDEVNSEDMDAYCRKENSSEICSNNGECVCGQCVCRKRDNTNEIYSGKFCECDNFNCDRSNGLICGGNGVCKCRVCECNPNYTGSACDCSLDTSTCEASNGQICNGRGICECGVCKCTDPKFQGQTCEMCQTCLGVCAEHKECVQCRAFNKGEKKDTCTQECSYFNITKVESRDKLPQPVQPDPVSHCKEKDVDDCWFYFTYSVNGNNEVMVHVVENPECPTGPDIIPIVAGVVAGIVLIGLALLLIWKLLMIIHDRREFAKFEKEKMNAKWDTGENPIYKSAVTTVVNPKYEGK
Chain of Integrin beta-1 (Homo sapiens) + Integrin alpha-4 (Homo sapiens) (P13612 whole entry, looked up): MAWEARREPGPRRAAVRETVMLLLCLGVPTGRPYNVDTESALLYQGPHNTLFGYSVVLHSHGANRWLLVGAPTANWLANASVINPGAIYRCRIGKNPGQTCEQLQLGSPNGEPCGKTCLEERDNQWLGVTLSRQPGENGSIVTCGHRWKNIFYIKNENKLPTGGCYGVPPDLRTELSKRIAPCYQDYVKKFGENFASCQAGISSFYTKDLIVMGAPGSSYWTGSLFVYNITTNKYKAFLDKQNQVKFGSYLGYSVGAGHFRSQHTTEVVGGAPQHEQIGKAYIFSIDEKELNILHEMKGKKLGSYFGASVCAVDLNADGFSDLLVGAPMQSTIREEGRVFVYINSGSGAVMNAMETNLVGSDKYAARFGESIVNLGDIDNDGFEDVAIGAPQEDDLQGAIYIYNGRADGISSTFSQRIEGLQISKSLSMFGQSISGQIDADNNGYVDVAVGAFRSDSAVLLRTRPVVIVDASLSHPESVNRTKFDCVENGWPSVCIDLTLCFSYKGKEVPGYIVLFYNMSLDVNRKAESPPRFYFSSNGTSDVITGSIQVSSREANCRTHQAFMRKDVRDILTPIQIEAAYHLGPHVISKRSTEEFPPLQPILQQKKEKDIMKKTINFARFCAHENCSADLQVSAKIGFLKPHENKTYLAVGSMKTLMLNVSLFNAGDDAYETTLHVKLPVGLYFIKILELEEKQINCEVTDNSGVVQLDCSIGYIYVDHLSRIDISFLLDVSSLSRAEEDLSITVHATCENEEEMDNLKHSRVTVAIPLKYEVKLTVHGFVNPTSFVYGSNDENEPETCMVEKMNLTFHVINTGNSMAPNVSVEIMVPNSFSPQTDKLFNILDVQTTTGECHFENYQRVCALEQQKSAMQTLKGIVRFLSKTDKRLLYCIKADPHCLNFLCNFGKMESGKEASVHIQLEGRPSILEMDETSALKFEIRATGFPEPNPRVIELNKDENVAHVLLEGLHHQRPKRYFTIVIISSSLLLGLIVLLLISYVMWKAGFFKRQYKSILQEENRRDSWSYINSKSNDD

Assay [7] is described as follows: calorie-restriction mimetic ROS inhibitors, yeast – validation compound set, pilot screen (AID 2706;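 active = superoxide response below 65% of plate, a cut near 3 SD across the whole screen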;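 note: yeast exposed to compound for one week at 30 degrees C before staining; 100% = mean of all compound wells on the same plate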). The settings on record: S. cerevisiae aging, superoxide DHE fluorescence; at 10 µM, stronger effect = lower value.
Assay [8] addresses Beta-adrenergic receptor kinase 1 (Homo sapiens) (UniProt P25098). The assay can be described thus: GRK2 binders displacing RNA aptamer, biochemical, validation, human GRK2, bead flow cytometry (AID 488806;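 active = aptamer binding inhibition above 30%, about 3 SD of noise from non-fluorescent compounds; inactive = inhibition at or below 30%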). The settings on record: bead-bound GRK2, FAM-aptamer displacement, at 10 µM, stronger effect = higher value.
The target in assay [9] is Beta-2 adrenergic receptor (Homo sapiens) (UniProt P07550). In words: agonist-induced loss of surface beta2AR – cell-based, FAP fluorogen, flow cytometry, validation set, pilot screen (AID 504459;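 active = percent response above 42, roughly 3 SD of non-fluorescent test compounds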;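 note: agonist-driven loss of surface beta2AR via internalization measured by FAP dye flow cytometry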). Conditions: Am2.2-beta2AR cells, at 10 µM, stronger effect = higher value.
Chain of Beta-2 adrenergic receptor (Homo sapiens) (P07550 whole entry, looked up): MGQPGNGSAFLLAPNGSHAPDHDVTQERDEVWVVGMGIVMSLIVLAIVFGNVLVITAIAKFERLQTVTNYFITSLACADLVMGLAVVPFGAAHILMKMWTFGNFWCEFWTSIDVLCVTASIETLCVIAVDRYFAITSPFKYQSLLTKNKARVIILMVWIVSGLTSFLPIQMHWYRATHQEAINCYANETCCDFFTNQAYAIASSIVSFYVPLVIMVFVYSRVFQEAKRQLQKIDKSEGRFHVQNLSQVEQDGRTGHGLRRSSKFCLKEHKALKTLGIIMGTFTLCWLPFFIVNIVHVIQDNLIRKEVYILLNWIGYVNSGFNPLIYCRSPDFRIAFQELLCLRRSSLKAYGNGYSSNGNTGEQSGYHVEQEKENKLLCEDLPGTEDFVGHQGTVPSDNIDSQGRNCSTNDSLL
Assay [10] addresses AP-2 complex subunit beta (Homo sapiens) (UniProt P63010). The assay can be described thus: beta-arrestin/AP2 interaction blockers – biochemical, validation set, GST-AP2 beads, flow cytometry, pilot screen (AID 504541;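 active = inhibition above 54%, about 3 SD of non-fluorescent compounds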;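 note: AP2 carries R879A mutation and is captured from E. coli lysate; bead-bound FITC arrestin peptide fluorescence measuring arrestin peptide binding to AP2; 0% = DMSO wells and 100% = excess unlabeled arrestin peptide control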). The settings on record: FITC arrestin peptide, at 10 µM, stronger effect = higher value, AP2 beta2 appendage fragment, R879A mutant.
The nature of assay [11]: cytosolic pH regulators acting via V-ATPase – S. cerevisiae, pHLuorin, HTS validation (AID 504600; in the data active = response above about 15%;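 note: plate controls were DMSO for no effect and reference compound for full effect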). The settings on record: V-ATPase proton transport, at 10 µM, stronger effect = higher value.
The test system of assay [12] is anti-desmoglein-3 scFv antibody binding to human DSG3. In words: blockers of pathogenic pemphigus antibody–desmoglein-3 binding – biochemical, validation compound set, bead-based, flow cytometry, pilot screen (AID 588368;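 active = binding below the plate cutoff, the plate median minus 3 SD, with a reading above zero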;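 note: signal is the median channel fluorescence of bead-bound GFP antibody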). Conditions: Protein G beads, DSG3-Fc, scFv-GFP binding, at 10 µM, stronger effect = lower value.
Assay [13] is described as follows: Nile Red efflux blockade in pump-expressing yeast – validation compound set, multiplex, phenotypic, pilot screen (AID 588506;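 active = efflux inhibition above 0.42, the validation set average plus 4 SD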;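 note: Nile Red retained in cells so higher fluorescence means more efflux inhibition; 0 = negative control wells and 1 = enniatin B 25 µM full block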). The settings on record: S. cerevisiae pump-expressing triplex, Nile Red efflux flow cytometry; at 10 µM; stronger effect = higher value; the pumps come from Candida albicans.
In assay [14] the target is ATP-binding cassette sub-family B member 6 (Homo sapiens) (UniProt Q9NP58). In words: blockers of ABCB6-driven porphyrin uptake – K562-ABCB6 cells, flow cytometry, validation set, pilot screen (AID 588550;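 active = inhibition above the screen-wide mean plus 3 SD, about 51%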;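 note: 0% = DMSO wells and 100% = benzethonium chloride 70 µM positive control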). The settings on record: K562-ABCB6 porphyrin accumulation, 1 h, at 10 µM, stronger effect = higher value.
Chain of ATP-binding cassette sub-family B member 6 (Homo sapiens) (Q9NP58 whole entry, looked up): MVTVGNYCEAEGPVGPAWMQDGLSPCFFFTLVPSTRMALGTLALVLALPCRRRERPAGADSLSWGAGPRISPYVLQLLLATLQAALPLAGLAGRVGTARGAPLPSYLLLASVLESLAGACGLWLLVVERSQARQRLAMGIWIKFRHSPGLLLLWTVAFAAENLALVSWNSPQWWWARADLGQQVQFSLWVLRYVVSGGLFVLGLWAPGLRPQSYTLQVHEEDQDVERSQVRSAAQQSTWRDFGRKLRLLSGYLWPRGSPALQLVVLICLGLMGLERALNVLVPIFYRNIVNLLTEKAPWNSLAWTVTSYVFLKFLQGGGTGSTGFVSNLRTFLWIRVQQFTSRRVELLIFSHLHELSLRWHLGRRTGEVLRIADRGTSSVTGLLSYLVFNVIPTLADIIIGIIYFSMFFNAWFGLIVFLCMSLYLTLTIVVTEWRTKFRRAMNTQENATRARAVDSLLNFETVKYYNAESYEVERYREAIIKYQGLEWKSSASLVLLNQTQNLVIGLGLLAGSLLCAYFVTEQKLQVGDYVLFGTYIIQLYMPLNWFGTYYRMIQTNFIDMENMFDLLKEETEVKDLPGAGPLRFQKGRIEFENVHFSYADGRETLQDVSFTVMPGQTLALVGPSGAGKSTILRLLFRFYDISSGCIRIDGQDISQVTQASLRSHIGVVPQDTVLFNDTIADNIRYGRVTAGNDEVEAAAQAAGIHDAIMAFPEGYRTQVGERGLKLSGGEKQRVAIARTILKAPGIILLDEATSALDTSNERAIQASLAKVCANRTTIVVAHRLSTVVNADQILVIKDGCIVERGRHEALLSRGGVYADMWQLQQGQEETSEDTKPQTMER
The nature of assay [15]: AML differentiation inducers, ER-HoxA9 marrow cells – cell-based, GFP/MAC1 double positive, flow cytometry, validation set, primary screen (AID 588685;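 active = differentiation response of at least 50%, scaled between solvent and reference control, from cells with both markers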;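 note: compound exposure lasts four days before antibody staining and flow analysis; 0% = DMSO wells and 100% = 5 µM fulvestrant positive control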). The settings on record: stronger effect = higher value, normalized: vehicle 0, fulvestrant 100.
A short description of assay [16]: TOR pathway GLN3 branch reporter MEP2-GFP changes – S. cerevisiae, multiplex flow cytometry, primary screen (AID 1867;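 active = GFP response, as percent of the DMSO control, above the screen-wide mean plus 3 SD, about 139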;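 note: median GFP channel fluorescence of barcode-gated MEP2-GFP cells measured by flow cytometry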). The settings on record: S. cerevisiae MEP2-GFP strain, 3 h, at 10 µM, stronger effect = higher value, 100% means same as DMSO wells.

Results filed as inconclusive are left out. Active and inactive are the calls of the source. Cut-off read from the data, not from the text of the source, unless noted: active = percent of DMSO control GFP below about 86%; inactive = the rest, inconclusive results apart.

Chain of AP-2 complex subunit beta (Homo sapiens) (P63010 whole entry, looked up, the tested form may be a part, one chain of several): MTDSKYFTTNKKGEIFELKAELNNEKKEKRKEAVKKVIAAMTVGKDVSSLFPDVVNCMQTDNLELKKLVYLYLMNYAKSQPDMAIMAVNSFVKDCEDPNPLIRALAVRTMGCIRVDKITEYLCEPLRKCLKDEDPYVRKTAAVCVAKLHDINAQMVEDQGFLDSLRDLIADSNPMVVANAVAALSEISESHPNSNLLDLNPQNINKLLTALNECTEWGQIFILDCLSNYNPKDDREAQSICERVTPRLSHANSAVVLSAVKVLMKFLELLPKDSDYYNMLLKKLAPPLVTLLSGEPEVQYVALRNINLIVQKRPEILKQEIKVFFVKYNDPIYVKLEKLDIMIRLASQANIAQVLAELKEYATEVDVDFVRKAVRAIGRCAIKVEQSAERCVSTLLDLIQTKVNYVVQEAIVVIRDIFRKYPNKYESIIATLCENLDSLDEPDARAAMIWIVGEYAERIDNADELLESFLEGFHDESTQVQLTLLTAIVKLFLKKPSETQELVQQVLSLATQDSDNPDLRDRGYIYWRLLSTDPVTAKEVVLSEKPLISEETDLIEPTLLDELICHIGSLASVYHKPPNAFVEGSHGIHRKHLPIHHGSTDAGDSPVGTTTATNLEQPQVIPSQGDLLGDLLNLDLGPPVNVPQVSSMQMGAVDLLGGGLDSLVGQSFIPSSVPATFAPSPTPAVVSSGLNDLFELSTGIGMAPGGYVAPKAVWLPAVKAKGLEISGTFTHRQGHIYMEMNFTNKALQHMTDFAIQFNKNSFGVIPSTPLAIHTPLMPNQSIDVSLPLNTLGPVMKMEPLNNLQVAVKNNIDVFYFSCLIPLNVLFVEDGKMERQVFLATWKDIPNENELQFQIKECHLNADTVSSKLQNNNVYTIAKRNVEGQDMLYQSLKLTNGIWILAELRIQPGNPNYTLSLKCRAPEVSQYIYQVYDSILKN
Chain of Beta-adrenergic receptor kinase 1 (Homo sapiens) (P25098 whole entry, looked up): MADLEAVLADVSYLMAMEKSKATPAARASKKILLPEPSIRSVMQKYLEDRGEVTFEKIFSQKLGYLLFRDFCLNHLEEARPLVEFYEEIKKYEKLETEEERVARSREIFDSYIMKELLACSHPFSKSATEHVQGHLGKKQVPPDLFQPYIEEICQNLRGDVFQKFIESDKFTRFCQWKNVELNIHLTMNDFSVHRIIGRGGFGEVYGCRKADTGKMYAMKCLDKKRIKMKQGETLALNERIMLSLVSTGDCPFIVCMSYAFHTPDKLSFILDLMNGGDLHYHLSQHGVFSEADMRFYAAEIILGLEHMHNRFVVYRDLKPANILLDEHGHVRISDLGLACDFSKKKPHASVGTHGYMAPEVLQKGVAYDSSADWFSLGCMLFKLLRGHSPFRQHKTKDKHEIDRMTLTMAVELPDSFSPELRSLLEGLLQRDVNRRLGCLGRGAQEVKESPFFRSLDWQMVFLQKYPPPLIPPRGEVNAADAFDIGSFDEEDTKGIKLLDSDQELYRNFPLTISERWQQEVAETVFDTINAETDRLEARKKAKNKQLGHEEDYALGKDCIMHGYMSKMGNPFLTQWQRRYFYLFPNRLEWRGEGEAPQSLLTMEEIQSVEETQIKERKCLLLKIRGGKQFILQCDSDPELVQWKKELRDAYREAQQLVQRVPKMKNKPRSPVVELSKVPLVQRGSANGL

Turning to `CC(=O)OCC1OC(n2ccc(=O)[nH]c2=O)C(O)C1O` (stereo not given), in assay [1], the percent of DMSO control GFP was 100% (inactive). For the same molecule, in assay [2], the percent response of DMSO control is 122% (inactive). For the same molecule, the GFP response vs DMSO in assay [3] is 102% (inactive). Besides, in assay [4], the GFP response, % of DMSO is 101% (inactive). In addition, in assay [5], the double positive events came to 60.2%. Besides, the vesicle binding response in [5] is 42.8% (inactive). The inhibition was -12.9% (inactive) in assay [6], -6.88% (inactive) in [10] and 9% (inactive) in [14]. The superoxide response (% of plate) in assay [7] was 97.6% (inactive). For the same molecule, the aptamer binding inhibition in assay [8] was 1% (inactive). Besides, the response is -2% (inactive) in assay [9] and -3.65% (inactive) in [11]. For the same molecule, the binding (% of control) in assay [12] was 97.7% (inactive). For the same molecule, in [13], the efflux inhibition (fraction of control) is -0.26 (inactive). Besides, the differentiation response in assay [15] was -1.71% (inactive).
Take `C=CCc1cc(Cl)ccc1OCCOCCN(C)C`: the percent of DMSO control GFP in assay [1] is 103% (inactive). Moreover, the percent response of DMSO control in assay [2] is 108% (inactive). The GFP response vs DMSO in assay [3] was 75.2% (inactive). For the same molecule, the GFP response, % of DMSO in assay [4] was 88.5% (inactive). The molecule further came in with a double positive events in assay [5] of 60%. Moreover, the vesicle binding response in assay [5] is 144% (inactive). Also, the inhibition in assay [6] is -4.52% (inactive); in [10], -5.37% (inactive); in [14], 1% (inactive). Moreover, the superoxide response (% of plate) in assay [7] is 98.8% (inactive). Besides, the aptamer binding inhibition in assay [8] is 4% (inactive). Also, the response in [9] was 3.31% (inactive); in [11], -5.95% (inactive). In addition, the binding (% of control) in [12] is 102% (inactive). Besides, the efflux inhibition (fraction of control) in assay [13] is -0.17 (inactive). In addition, the differentiation response in [15] is 16.8% (inactive).
In the case of `NC12CC3CC(CC(C3)C1)C2`, the percent of DMSO control GFP in [1] is 94.4% (inactive). In addition, the GFP response vs DMSO in assay [16] is 119% (inactive); in assay [3], 78.7% (inactive). In addition, in assay [2], the percent response of DMSO control was 111% (inactive). In [5], this molecule returned a double positive events of 60.2%. Further, the vesicle binding response in [5] was 195% (inactive). Further, the inhibition in assay [6] was -27.5% (inactive); in [10], 0.4% (inactive); in assay [14] it was 15% (inactive). In addition, the superoxide response (% of plate) in assay [7] was 96.9% (inactive). Further, in assay [8], the aptamer binding inhibition is -5% (inactive). Moreover, the response is -15.1% (inactive) in assay [9] and 3.04% (inactive) in assay [11]. Also, in assay [12], the binding (% of control) is 102% (inactive). Further, the efflux inhibition (fraction of control) in [13] was -0.24 (inactive). Further, the differentiation response in assay [15] was -1.64% (inactive).
On to `CCOc1ccc(C(=O)Nc2ccc(N3CCN(C(C)=O)CC3)cc2)cc1[N+](=O)[O-]`, for which the percent of DMSO control GFP in [1] was 93% (inactive). In addition, the GFP response vs DMSO in [16] is 106% (inactive); in assay [3], 78.7% (inactive). In assay [2], the percent response of DMSO control is 115% (inactive). Further, the double positive events in [5] was determined as 68.5%. For the same molecule, in assay [5], the vesicle binding response was 210% (inactive). For the same molecule, the inhibition is 3.55% (inactive) in [6], -0.46% (inactive) in [10] and 11% (inactive) in assay [14]. Besides, the superoxide response (% of plate) in [7] was 100% (inactive). For the same molecule, the aptamer binding inhibition in assay [8] is 3% (inactive). Moreover, the response was -6.75% (inactive) in assay [9] and 0.55% (inactive) in assay [11]. Further, the binding (% of control) in assay [12] is 99.4% (inactive). In addition, the efflux inhibition (fraction of control) in assay [13] is 0.27 (inactive). For the same molecule, the differentiation response in assay [15] is -1.64% (inactive).
For `O=C1NCC2=C1C(c1ccccc1)Nc1ccccc1N2` (stereo not given), the percent of DMSO control GFP in assay [1] was 94.6% (inactive). Further, the GFP response vs DMSO in [16] is 112% (inactive); in assay [3], 75.9% (inactive). Further, the percent response of DMSO control in assay [2] was 102% (inactive). In addition, in assay [5], the double positive events is 65.6%. The vesicle binding response in assay [5] is 205% (inactive). Besides, the inhibition is 9.37% (inactive) in assay [6], 1.06% (inactive) in [10] and 7% (inactive) in assay [14]. Moreover, the superoxide response (% of plate) in assay [7] was 100% (inactive). Moreover, the aptamer binding inhibition in [8] was 1% (inactive). The response is -9.09% (inactive) in [9] and -0.53% (inactive) in [11]. Besides, in [12], the binding (% of control) is 102% (inactive). In addition, the efflux inhibition (fraction of control) in assay [13] was 0.16 (inactive). Besides, in assay [15], the differentiation response is -4.09% (inactive).
